# Assay outcomes: PubChem BioAssay, National Center for Advancing Translational Sciences (NCATS)
# This is a sample that favours compounds with a hit; in the whole collection about 12% have one here.
# JMJD2A Tudor inh: inhibitors of human JMJD2A Tudor domain; AlphaScreen JMJD2A-Tudor / H3K4me3 peptide binding; Potency, µM (series often up to 114 µM), for the others: at the highest dose activity change, negative = inhibition, hits mostly inhibitors; 390,000 compounds, 4.4% hits; AID 504339; further: potency means the concentration at half of the fitted maximal effect; on the % scale 0 is the no-effect control and ±100 the full control effect; nearly all actives have a fitted effect of over 50% in size
# G9a inh: inhibitors of human histone lysine methyltransferase G9a; 350,000 compounds, 8.8% hits; Q96KQ7; Potency, µM (titrated, usually from 102 µM), without a hit: at the highest dose activity, negative = inhibition, most hits filed as inhibitors; G9a H3K9 monomethylation, AlphaScreen, 2 h; further: potency means the concentration at half of the fitted maximal effect; on the % scale 0 is the no-effect control and ±100 the full control effect; nearly all actives have a fitted effect of over 75% in size
#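 Quantitative HTS format: methyltransferase activity on a biotin-tagged H3K9 peptide is measured by AlphaScreen, using a rabbit anti-monomethyl-H3K9 antibody with streptavidin donor and anti-IgG acceptor beads. Final levels are 20 nM enzyme, 500 nM peptide, 20 uM SAM; 2 h RT.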
# HP1b chromo inh: blocks HP1-beta chromodomain binding to methylated histone tails; P83916; AlphaScreen HP1-beta / biotin-H3K9me3 peptide binding; Potency, µM (top dose mostly 114 µM), for the others: at the top dose activity change, negative = inhibition, usual class: inhibitors; 390,000 compounds, 0.56% hits; further: potency means the concentration at half of the fitted maximal effect; nearly all actives have a fitted effect of over 70% in size
#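 Compound inhibition of the preformed complex between 50 nM HP1-beta and 50 nM biotinylated H3K9me3 peptide was read by AlphaScreen. Buffer was PBS pH 7.4 with 0.01% Tween-20. Incubations ran 30 min at room temperature, with 10 ug/mL donor/acceptor beads.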
# BAZ2B inh: blocks human BAZ2B; 360,000 compounds, 4.4% hits; AlphaScreen BAZ2B-H3K14Ac peptide displacement; Q9UIF8; AID 504333; Potency, µM (highest dose often 114 µM), inactives show at the top dose activity change, negative = inhibition, actives largely listed as inhibitors; further: potency means the concentration at half of the fitted maximal effect; on the % scale 0 is the no-effect control and ±100 the full control effect; nearly all actives have a fitted effect of over 60% in size
# Target sequence (Q9UIF8 whole entry, looked up): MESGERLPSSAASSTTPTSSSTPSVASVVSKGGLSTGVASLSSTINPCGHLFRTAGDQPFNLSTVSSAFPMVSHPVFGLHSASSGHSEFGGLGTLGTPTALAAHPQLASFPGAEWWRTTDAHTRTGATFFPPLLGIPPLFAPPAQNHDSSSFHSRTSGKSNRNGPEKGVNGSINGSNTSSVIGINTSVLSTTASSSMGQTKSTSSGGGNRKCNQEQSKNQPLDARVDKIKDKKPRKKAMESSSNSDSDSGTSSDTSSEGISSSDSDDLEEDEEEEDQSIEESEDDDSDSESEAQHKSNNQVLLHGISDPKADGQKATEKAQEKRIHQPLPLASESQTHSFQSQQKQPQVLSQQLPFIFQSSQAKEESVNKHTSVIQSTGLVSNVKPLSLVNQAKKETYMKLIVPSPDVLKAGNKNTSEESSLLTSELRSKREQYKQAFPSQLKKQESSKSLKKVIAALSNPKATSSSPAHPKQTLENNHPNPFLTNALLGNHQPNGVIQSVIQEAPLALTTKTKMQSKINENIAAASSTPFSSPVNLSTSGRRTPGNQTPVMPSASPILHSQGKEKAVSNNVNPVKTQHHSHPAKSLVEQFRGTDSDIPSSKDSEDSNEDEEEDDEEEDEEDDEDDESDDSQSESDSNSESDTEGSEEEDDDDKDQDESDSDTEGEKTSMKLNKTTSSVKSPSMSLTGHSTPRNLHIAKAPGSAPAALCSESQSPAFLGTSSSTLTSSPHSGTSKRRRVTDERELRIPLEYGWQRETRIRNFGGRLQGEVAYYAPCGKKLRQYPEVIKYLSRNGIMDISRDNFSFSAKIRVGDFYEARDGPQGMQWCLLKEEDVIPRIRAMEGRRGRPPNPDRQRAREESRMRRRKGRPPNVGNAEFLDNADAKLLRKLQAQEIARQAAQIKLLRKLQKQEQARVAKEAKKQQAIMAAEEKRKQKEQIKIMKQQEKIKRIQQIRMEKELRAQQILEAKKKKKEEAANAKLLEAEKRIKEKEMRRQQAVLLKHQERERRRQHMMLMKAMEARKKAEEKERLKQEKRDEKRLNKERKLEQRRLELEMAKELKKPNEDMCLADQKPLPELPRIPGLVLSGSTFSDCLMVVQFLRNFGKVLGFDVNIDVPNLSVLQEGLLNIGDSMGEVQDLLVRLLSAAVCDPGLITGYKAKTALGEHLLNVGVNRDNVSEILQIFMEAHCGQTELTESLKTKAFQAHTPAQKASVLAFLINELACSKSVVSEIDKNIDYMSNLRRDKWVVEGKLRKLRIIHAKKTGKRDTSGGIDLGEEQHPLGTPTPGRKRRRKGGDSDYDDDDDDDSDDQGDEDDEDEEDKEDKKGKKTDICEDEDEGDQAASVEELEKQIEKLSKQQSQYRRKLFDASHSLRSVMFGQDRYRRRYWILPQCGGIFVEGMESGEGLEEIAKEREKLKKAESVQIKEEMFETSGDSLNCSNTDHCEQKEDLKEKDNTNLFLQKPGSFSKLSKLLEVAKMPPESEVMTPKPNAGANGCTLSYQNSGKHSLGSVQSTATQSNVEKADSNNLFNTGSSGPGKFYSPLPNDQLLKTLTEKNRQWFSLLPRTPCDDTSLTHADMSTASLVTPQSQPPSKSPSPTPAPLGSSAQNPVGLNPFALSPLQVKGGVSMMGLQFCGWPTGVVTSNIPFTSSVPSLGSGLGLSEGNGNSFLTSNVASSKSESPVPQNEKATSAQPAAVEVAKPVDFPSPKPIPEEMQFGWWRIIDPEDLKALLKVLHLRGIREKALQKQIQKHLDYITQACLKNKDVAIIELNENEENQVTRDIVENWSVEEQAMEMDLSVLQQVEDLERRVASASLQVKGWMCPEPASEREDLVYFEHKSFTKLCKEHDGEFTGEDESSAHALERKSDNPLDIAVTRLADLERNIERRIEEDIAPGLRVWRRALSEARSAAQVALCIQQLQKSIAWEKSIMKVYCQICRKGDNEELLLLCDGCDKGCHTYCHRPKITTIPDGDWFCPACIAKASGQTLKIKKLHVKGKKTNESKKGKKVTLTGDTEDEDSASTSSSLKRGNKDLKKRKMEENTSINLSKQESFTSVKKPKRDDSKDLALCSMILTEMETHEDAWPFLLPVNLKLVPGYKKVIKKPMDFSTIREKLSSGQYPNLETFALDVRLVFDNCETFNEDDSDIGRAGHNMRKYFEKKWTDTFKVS
#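 AlphaScreen luminescence quantifies BAZ2B engagement of H3K14Ac peptide; the protein and biotinylated peptide are both at 50 nM final, buffer PBS pH 7.4 with 0.01% Tween-20, all steps at room temperature.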
# PLK1 PBD inh: blocks phosphopeptide binding to human PLK1 polo-box domain; P53350; Plk1 PBD binding of FITC phosphopeptide, fluorescence polarization; Potency, µM, without a hit: max response, negative = inhibition, actives largely listed as inhibitors; 360,000 compounds, 2.8% hits; AID 720504; further: potency means the concentration at half of the fitted maximal effect; series mostly up to about 57 µM; on the % scale 0 is the no-effect control and ±100 the full control effect; nearly all actives have a fitted effect of over 65% in size
# PI5P4Ka inh: inhibitors of human PI5P4K alpha; AID 652105; max response, %; PI5P4Kalpha enzyme, ADP-Glo luminescence, 60 min; stronger effect = lower value; P48426; 330,000 compounds, 1.2% hits; active means max response of -50% or lower; inconclusive means between -30% and -50%; inactive means -30% or higher; further: value at the top dose of about 77 µM; on the % scale 0 is the no-effect control and ±100 the full control effect
#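 ADP-Glo luminescence end-point after a 60 min room-temperature kinase reaction. PI5P4Kalpha and substrate in HEPES pH 7.4 buffer with EGTA, 0.1% CHAPS and 5% DMSO; ATP at 5 microM final.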
# An asterisk follows results filed as active; ? = inconclusive; · = not tested or not shown; ! = repeats disagree; [ ] = remark or other dose. Unless noted, the call rests on the fitted dose curve; in most records, active means well fitted curve in the direction sought with a large enough effect; inconclusive means small, poorly fitted or top-dose-only effect, or another doubt; inactive means no such curve, though single readings can be large; an effect the other way counts as inactive or inconclusive.
SMILES,JMJD2A Tudor inh,G9a inh,HP1b chromo inh,BAZ2B inh,PLK1 PBD inh,PI5P4Ka inh
O=C(NCCc1c[nH]c2ccccc12)C1CCC(Cn2c(=S)[nH]c3ccccc3c2=O)CC1 (stereo not drawn),-16%,3%,36%,-3%,-3%,·
COc1ccc(C(=O)N2CCN(C3CCCCC3)CC2)cc1OC,28µM*,10µM*,?,50µM*,-13%,-8
COc1ccc(Nc2nc(N)nc(CN(C)C3CCCCC3)n2)cc1,45µM*,4%,13%,32µM*,-3%,-1
CCCCn1c2ccccc2c2nnc(SCC(=O)NC3=NN=C(c4ccccc4)CS3)nc21,·,28µM*,·,-3%,·,·
Cc1ccc(CN2CCN(/N=C/c3cc(Br)ccc3F)CC2)cc1,?,56µM*,-1%,50µM*,8%,12
Cc1cc(NC(=O)CSc2ccccn2)no1,-19%,45µM*,34%,0%,?,0
CCCCCCS(=O)[C@H]1CS(=O)(=O)C[C@@H]1S(=O)CCCCCC (stereo partly drawn),-7%,8.9µM*,45%,-4%,12µM*,-11
CCCc1cc(=O)n2[nH]c(NC(=O)c3ccco3)nc2n1,6%,79µM*,23%,-26%,4%,2
Cc1c(OCC(=O)NC(Cc2ccc(Cl)cc2)C(=O)O)ccc2c(-c3ccccc3)cc(=O)oc12 (stereo not drawn),-20%,-7%[12.7 µM],15%,-2%,67µM*,1
COc1ccc(NC(=O)c2cc(C3CCCCN3S(=O)(=O)Cc3ccccc3)on2)c(C)c1 (stereo not drawn),·,·,·,·,-2%,4
Cc1ccc(S(=O)(=O)N2CCN(C(C)C)CC2)cc1,-10%,-6%,38%,-5%,-15%,1
CCCN(CCC)Cc1c(C(=O)N/N=C/C(C)=C\c2ccco2)nnn1-c1nonc1N,-34%,?,-11%,?,-13%,-18
CC(NC(=O)c1ccccc1)c1nc2ccccc2n1Cc1ccc(Cl)cc1 (stereo not drawn),2%,0%[59 µM],32%,-4%,·,·
CC(=O)C(Cl)C(=O)Nc1ccccc1 (stereo not drawn),-3%,45µM*,62%,-3%,2.7µM*,0
COc1cc(CN2CCN(C(O)(c3ccccc3)c3ccccc3)CC2)cc(OC)c1OC,25µM*,·,-13%,?,-6%,7
NC(=O)COc1ccc2oc(-c3ccccc3)cc(=O)c2c1,-3%,50µM*,7%,·,5%,-2
O=C(COc1ccc(/C=N/NC(=O)c2ccccc2O)cc1)Nc1ccc([N+](=O)[O-])cc1,-10%,7%[59 µM],37%,-6%,21µM*,0
S=C(NCCc1ccccc1)NCc1cccc(Cl)c1,3%,8.9µM*,37%,?,-9%,4
Cc1ccccc1CNC(=O)c1sc2ncnc(N(C)C3CCCCC3)c2c1C,-17%,8%[59 µM],36%,2%,·,·
CC1Cc2cc(/C(O)=C3/C(=O)C(=O)N(Cc4cccnc4)C3c3cccc(O)c3)ccc2O1 (stereo not drawn),14%,?,61%,-20%,1%,7
CCCCCCCCC[n+]1cccc2c3ccccc3ccc21,6%,·,42%,9%,-3%,-18
Cc1c(NC(=O)COC(=O)c2ccc(Cl)nc2)c(=O)n(-c2ccccc2)n1C,-13%,·,0%,·,-8%,1
O=S(=O)(c1ccc(Br)cc1)c1nc(-c2ccccc2)oc1NCCN1CCOCC1,?,?,-15%,?,-8%,1
COc1ccccc1OCCNC(=O)C(CCSC)NC(=O)c1ccccc1Cl (stereo not drawn),-23%,1%[0.501 µM],14%,-6%,-3%,0
COc1ccc(-c2cn3nc4c(nc3n2)CCCC4)cc1,18%,79µM*,78%,7%,?,-12
SMILES,JMJD2A Tudor inh,G9a inh,HP1b chromo inh,BAZ2B inh,PLK1 PBD inh,PI5P4Ka inh
Cc1cc2c(s1)c1cnn(Cc3cccc([N+](=O)[O-])c3)c(=O)c1n2C,-15%,·,·,·,·,·
CCCn1c(NC(=O)c2ccccc2)nc2ccccc21,-1%,59%[59 µM],78%,-2%,-8%,1
Cc1cc(C)nc(N2N=C(C(C)(C)C)CC2=O)n1,?,3.5µM*,32%,-38%,-4%,·
CC(C)c1ccc(S(=O)(=O)N2CCN(C(=S)NCc3ccco3)CC2)cc1,-26%,?,?,-25%,21µM*,?
C/C(=N\NC(=S)Nc1c(C)cccc1C)c1ccc(OC(F)F)cc1,?,8.9µM*,10%,-6%,-6%,-4
O=c1[nH]c(=S)c2ncn(-c3ccccc3)c2[nH]1,14µM*,25µM*,-7%,?,27µM*,?
Cc1ccc(/C=C2\SC(N3CCCC3)=NC2=O)cc1,·,5%,·,-2%,·,·
NNc1ccc2c(C(F)(F)F)cc(C(F)(F)F)nc2n1,-27%,35µM*,40%,-11%,1%,-7
CCCn1c(C(C)NC(=O)c2ccccc2)n[nH]c1=S (stereo not drawn),8.9µM*,·,8%,4%,-5%,-1
CCCn1c(=O)c2sccc2n2c(CCCC(=O)N3CCN(c4ccccc4)CC3)nnc12,-3%,8%[59 µM],32%,-11%,·,·
COc1ccc(Cl)cc1NC(=O)CN(C)C(=O)CCc1nc2ccccc2c(=O)[nH]1,7%,-1%[12.7 µM],35%,1%,1%,-6
COc1cccc(C(=O)NCc2ccc3c(c2)cc(C)n3C)c1,?,50µM*,0%,?,-6%,1
CC(C)(C)NCCOCCOc1ccccc1-c1ccccc1,1.8µM*,3.5µM*,22µM*,22µM*,-7%,5
CCOC(=O)CN(C(=O)COC(=O)C1=NNC(=O)CC1)c1ccc(F)cc1,-5%,·,45%,·,2%,-2
CCOc1ccccc1/C=N/n1c(COc2ccccc2)n[nH]c1=S,?,14µM*,-4%,?,?,-16
Cc1c(C(=O)OCCOC(C)C)[nH]c2c1C(=O)CC(c1ccco1)C2 (stereo not drawn),?,45µM*,-16%,50µM*,-22%,?
CC(/C=C\c1cccnc1)=C/C(=O)O,56µM*!,-27%[59 µM],-5%,50µM*!,-17%,9
Cc1cc(C)nc(-n2nc(C)c3c2NC(=O)CC3c2cc(F)ccc2F)n1 (stereo not drawn),-12%,-15%[59 µM],42%,-10%,·,·
Cc1ccc(C)c(Nc2nc(N)c3ccccc3n2)c1,-7%,50µM*,23%,-22%,-1%,-8
O=C(CCC(=O)c1ccc(Cl)s1)Nc1ncccc1O,56µM*,?,3%,56µM*,-15%,?
